HGIII-sPLA2 inh: Inhibits HGIII-sPLA2 liposome hydrolysis, primary screen. 0.56% of 370,000 active. QFRET BODIPY PC-A2 liposome hydrolysis, fluorescence. Q9NZ20. inhibition, % at 12.2 µM;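 active = inhibition above mean plus 3 SD of compounds lying within the high and low control bounds, cut at about 19% in these data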;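 note: 0% = median of test compound wells and 100% = no enzyme DMSO wells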
ADAM10 inh: ADAM10 inhibition, QFRET primary screen; recombinant ADAM10, EDANS/DABCYL FRET peptide cleavage, 3 h; inhibition, % at 7 µM; 0.62% of 370,000 active; AID 720582;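 active = inhibition above a per-campaign cutoff equal to the mean of compounds falling between control-based bounds plus 3 SD, cut at about 20% in these data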;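 note: 0% = DMSO wells while the 100% control is not disclosed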
GRIN3A LBD mod: modulators (binders) of human NR3A ligand-binding domain; NR3A LBD differential scanning fluorimetry, Tm shift; 0% = protein alone, 100% = glycine-bound protein; Tm shift relative to glycine control, % at 25 µM; 2.5% of 340,000 active; AID 1259313;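 active = melting temperature shift of at least 10% of the positive control shift, at one fixed dose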
FAS TE block: inhibitors of human fatty acid synthase thioesterase domain; P49327; recombinant FAS-TE, OMFH fluorogenic substrate, fluorescence endpoint; inhibition, % at 15 µM; 0.67% of 360,000 active; AID 602261;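 active = compounds whose normalised, plate-corrected inhibition of enzyme fluorescence in the single-dose primary screen is 50% or more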;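 note: 0% = DMSO with enzyme and 100% = substrate without enzyme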
ADAM17 inh: inhibitors of human ADAM17 | recombinant ADAM17, EDANS/DABCYL FRET peptide cleavage | inhibition, % at 6.95 µM | 0.83% of 370,000 active | AID 720648;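 active = inhibition above the mean of compounds lying between control limits plus 3 SD, set per campaign, cut at about 8.5% in these data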;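 note: 0% = DMSO-only wells as the low control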
Target sequence (P78536 215-824 limits assumed): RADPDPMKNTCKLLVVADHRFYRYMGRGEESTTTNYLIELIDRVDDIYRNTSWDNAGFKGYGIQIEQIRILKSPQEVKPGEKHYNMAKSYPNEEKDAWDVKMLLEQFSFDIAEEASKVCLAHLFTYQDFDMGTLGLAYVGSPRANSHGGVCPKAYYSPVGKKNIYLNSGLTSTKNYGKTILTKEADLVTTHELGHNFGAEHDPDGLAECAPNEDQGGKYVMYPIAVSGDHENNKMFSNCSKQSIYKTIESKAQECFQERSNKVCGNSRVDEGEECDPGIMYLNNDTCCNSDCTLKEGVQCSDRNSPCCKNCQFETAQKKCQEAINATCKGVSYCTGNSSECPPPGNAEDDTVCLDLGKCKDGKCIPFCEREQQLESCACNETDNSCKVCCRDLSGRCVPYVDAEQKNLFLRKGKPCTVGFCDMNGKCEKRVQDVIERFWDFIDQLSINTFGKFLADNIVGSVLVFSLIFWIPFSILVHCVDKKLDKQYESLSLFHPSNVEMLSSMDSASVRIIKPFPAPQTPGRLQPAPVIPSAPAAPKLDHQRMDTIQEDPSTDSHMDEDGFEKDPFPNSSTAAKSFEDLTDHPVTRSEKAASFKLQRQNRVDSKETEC
ADAM10 confirm: human ADAM10 inhibition, confirmation; shares compounds with ADAM10 inh; ADAM10 QFRET peptide cleavage, EDANS fluorescence; inhibition, % at 6.95 µM; 1% of 2,100 active; AID 743208;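 active = inhibition above about 20% chosen separately for each screening run, limit read from the data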;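 note: 0% = DMSO wells and 100% = marimastat wells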
ADAM17 counter: counter-screen for ADAM10 exosite inhibitors: inhibitors of human ADAM17. 0.5% of 2,100 active. AID 743214. inhibition, % at 6.95 µM. ADAM17 QFRET peptide cleavage, EDANS fluorescence. shares compounds with ADAM10 inh;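 active = mean triplicate inhibition above the solvent-only control wells' mean plus 3 SD, cut at about 12% in these data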;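 note: 0% = DMSO wells and 100% = marimastat wells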
ADAM10 ctr: inhibits human ADAM10 in ADAM17 exosite counter-screen | AID 743256 | recombinant ADAM10, EDANS/DABCYL FRET peptide cleavage, 3 h | inhibition, % at 6.95 µM | shares compounds with ADAM17 inh | 47% of 2,900 active;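 active = mean inhibition over the triplicate runs exceeds the activity threshold set in the earlier primary screen, cut at about 20% in these data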;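 note: 0% = DMSO wells and 100% = marimastat wells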
ADAM17 confirm: confirmation of inhibitors of human ADAM17 | inhibition, % at 6.95 µM | 65% of 2,900 active | AID 743257 | recombinant ADAM17, EDANS/DABCYL QFRET peptide cleavage | shares compounds with ADAM17 inh;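 active = mean inhibition across replicates above the hit cutoff set in the primary screen, cut at about 8.5% in these data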;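 note: 0% = DMSO wells and 100% = marimastat wells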
Active calls of the source: *; x = no result given. Hits are enriched below; roughly 4.3% of the tested compounds scored in any of these assays.

SMILES | HGIII-sPLA2 inh | ADAM10 inh | GRIN3A LBD mod | FAS TE block | ADAM17 inh | ADAM10 confirm | ADAM17 counter | ADAM10 ctr | ADAM17 confirm
O=C(NCc1ccc(Cl)c(Cl)c1)c1cc(C2CCCCN2C(=O)CCc2ccccc2)on1 (configuration not stated) | -21.6 | 25.1* | x | 20.8 | 9.2* | 5.2 | 0.8 | 18.5 | 10.4*
N#CCCn1nc(-c2ccc([N+](=O)[O-])cc2)cc1Nc1ccccc1NC(=O)C(F)(F)F | -31.0 | 36.4* | -3.9 | 4.9 | 19.6* | 0.1 | 0.1 | 16.0 | 9.5*
CCC(C(=O)NCc1ccc(F)cc1)N(Cc1ccco1)C(=O)c1snc(C(N)=O)c1N (configuration not stated) | -0.8 | -83.2 | -10.3 | 4.1 | -30.1 | x | x | x | x
Cc1ccc(NC(=O)CN(C)C(=O)c2cccnc2Nc2cccc(C(F)(F)F)c2)cc1 | -2.0 | 36.5* | 16.2* | 32.6 | 13.4* | 10.0 | 2.3 | 51.7* | 28.5*
O=C(COc1ccc(F)cc1Cl)Nc1nnc(-c2ccc(F)c(F)c2)o1 | -1.1 | 10.2 | x | x | 1.5 | x | x | x | x
CC(C)C[C@H](NC(=O)c1nc[nH]c1C(=O)NCC(=O)OC(C)(C)C)C(=O)OCc1ccccc1 | -6.7 | 30.2* | -23.4 | 29.7 | 13.8* | 3.1 | 0.6 | 35.5* | 18.6*
CCCCCN1CCCCC(NC(=O)c2ccc(F)c(F)c2)C1=O (configuration not stated) | 1.6 | -5.8 | x | x | -6.2 | x | x | x | x
C[C@H](CO)N1C[C@H](C)[C@H](CN(C)C(=O)Nc2ccc(F)cc2)OCc2ccccc2-c2c(n(C)c3ccccc23)C1=O | -21.4 | 8.0 | x | 5.1 | -0.5 | x | x | x | x
COCC(=O)N(CCc1ccc(OC)cc1)Cc1nc2ccccc2c(=O)[nH]1 | 4.1 | -8.3 | 1.4 | -4.6 | -3.2 | x | x | x | x
Cc1occc1-c1nnc(SCC(=O)Nc2ccncc2)n1-c1ccccc1 | -0.9 | -1.6 | x | x | -1.3 | x | x | x | x
O=C(NCCc1ccc(Cl)cc1)Nc1ccc(F)cc1 | -0.6 | 2.0 | 4.4 | 5.4 | -2.7 | x | x | x | x
O=C(Nc1ccc(C(F)(F)F)cc1[N+](=O)[O-])O[C@H]1[C@H](Cc2ccccc2)NS(=O)(=O)[C@H]2C[C@@H]3C=C[C@]12O3 | -0.8 | 28.6* | -5.0 | 35.3 | 13.6* | 3.3 | 0.4 | 11.3 | 5.2
Cc1cccc(Oc2cc(NC(=O)c3ccccc3)cc([N+](=O)[O-])c2)c1 | -19.3 | 21.5* | 4.6 | 35.4 | 9.0* | 7.3 | 2.2 | 17.2 | 12.1*
Cc1ccc(NC(=O)c2cc(S(=O)(=O)Nc3ccc(C)cc3)cs2)cc1 | -67.4 | 26.7* | 27.3* | 22.5 | 10.1* | 6.0 | 3.4 | 45.3* | 18.8*
CCC(=O)N1CCN(c2nc(CC)nc3sc4c(c23)CCCC4)CC1 | -2.5 | 0.6 | 1.1 | 0.9 | 0.8 | x | x | x | x
CCCCNS(=O)(=O)c1ccc2nc(SCC(=O)Nc3ccccc3)[nH]c2c1 | -70.5 | 22.8* | -3.8 | 3.5 | 9.1* | 3.1 | -0.6 | 10.3 | 2.9
CCOc1ccc(Br)cc1S(=O)(=O)Nc1ccc(Cl)c(S(=O)(=O)N(CC)c2ccccc2)c1 | -56.6 | 27.2* | 12.5* | 43.1 | 9.4* | 7.7 | 3.0 | 34.5* | 19.1*
CC(C)CCNC(=O)NC(=O)CSc1nnc(COc2ccccc2Cl)o1 | -32.4 | 22.9* | -20.0 | -7.8 | 9.8* | 2.9 | 0.1 | 6.5 | 5.5
CCCCCCCCN1C(=O)[C@@H](CC(=O)NCCCCc2ccccc2)C[C@@]2(C(=O)OC)C1=C[C@H](C1CCCC1)O[C@@H]2C | -2.6 | -8.7 | x | x | -5.4 | x | x | x | x
COc1ccc(C2(c3ccc(OC)cc3)NC(=O)N(CC(=O)Nc3cc(C)ccc3OC)C2=O)cc1 | -23.1 | 22.1* | -6.2 | 21.5 | 9.3* | 6.8 | 3.0 | 33.1* | 16.5*
O=[N+]([O-])c1cccc(-c2nc3ccc([N+](=O)[O-])cc3[nH]2)c1 | -0.3 | 2.1 | -2.1 | 28.0 | -2.0 | x | x | x | x
O=C(/C=C1\NC2(CCCC2)Cc2ccccc21)C(=O)N/N=C/c1ccc(O)c(O)c1 | -7.8 | 22.0* | -3.0 | 10.6 | 11.8* | 6.0 | 3.6 | 18.3 | 9.4*
CC(C)c1ccc(NC(=O)c2cc(S(=O)(=O)NCC3COc4ccccc4O3)ccc2F)cc1 (configuration not stated) | -28.1 | 20.7* | 19.2* | 21.8 | 10.0* | 9.9 | 3.9 | 38.0* | 25.6*
O=C(COc1ccc(Cl)cc1Cl)N1CCCN(C(=O)COc2ccc(Cl)cc2Cl)CC1 | -45.0 | 25.4* | 4.5 | 35.9 | 9.8* | 4.0 | 0.9 | 19.5 | 9.2*
Nc1nc(/C=C/c2cccnc2)nc(-c2ccccc2O)n1 | -0.2 | 0.8 | 0.6 | -0.9 | -3.2 | x | x | x | x
SMILES | HGIII-sPLA2 inh | ADAM10 inh | GRIN3A LBD mod | FAS TE block | ADAM17 inh | ADAM10 confirm | ADAM17 counter | ADAM10 ctr | ADAM17 confirm
COc1ccc(N2CCN(CCCNC(=O)CCOC(C)(C)C)CC2)cc1 | -3.9 | 0.7 | x | x | 0.5 | x | x | x | x
O=C(Nc1sc2c(c1-c1nc3ccccc3s1)CCNC2)C(F)(F)F | -19.9 | -121.3 | x | x | -34.1 | x | x | x | x
O=C(c1cccs1)N1N=C(c2ccccc2)CC1c1ccc(O)cc1 (configuration not stated) | -52.6 | 27.2* | -9.2 | 12.2 | 16.1* | 14.0 | 4.2 | 29.9* | 21.4*
C=CCN(c1ccccc1OC)S(=O)(=O)c1cccc(C(=O)OCC(=O)c2c[nH]c3ccccc23)c1 | -26.0 | 22.6* | 28.7* | 31.1 | 8.8* | 10.6 | 3.3 | 31.8* | 19.2*
O=S1(=O)c2c(cccc2N2CCC[C@@H]2CO)O[C@@H]2CCN1C2 | 16.6 | -4.9 | x | x | -4.5 | x | x | x | x
COc1ccc(CN2C(=O)[C@H]3Cc4c([nH]c5ccccc45)C(C)(C)N3C2=O)cc1 | -27.1 | 22.1* | -2.8 | 16.0 | 8.9* | 3.7 | 1.0 | 30.0* | 16.6*
COc1ccc(NC(=O)Cn2nnc(-c3ccccc3)c2COc2ccc3ccccc3c2)cn1 | -24.2 | 20.1* | x | 18.3 | 11.5* | 10.6 | 3.8 | 30.9* | 16.7*
Nc1nc2ncccc2cc1C(=O)c1c[nH]c2ccccc12 | -6.7 | -0.3 | x | x | -1.7 | x | x | x | x
